system: CLZ3 (HCA2 human fibroblast dual HR-NHEJ reporter); assay: NHEJ repair efficiency (GFP+ cells) relative to control (log10 fold); higher = more non-homologous end joining; settings: 5 µM; doxycycline 0.5 ug/mL
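Wherever HR repair efficiency (tdTomato+ cells) relative to control is given: compound given one day before doxycycline, which switches on I-SceI endonuclease expression to create double-strand breaks within the integrated reporter.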
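Wherever NHEJ repair efficiency (GFP+ cells) relative to control is given: compound given one day ahead of doxycycline, which switches on I-SceI endonuclease to cut the chromosomally integrated reporter and create DSBs.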

Compound	NHEJ repair efficiency (log10)
CC(=O)OCC1=C[C@@H]2OC(=O)C3=CO[C@@H](O[C@@H]4O[C@H](CO)[C@@H](O)[C@H](O)[C@H]4O)[C@H]1[C@@H]32 [Asperuloside]	0.0752
O=C(C=Cc1ccc(O)c(O)c1)O[C@H]1[C@H](O)C[C@](O)(C(=O)O)C[C@H]1OC(=O)C=Cc1ccc(O)c(O)c1 [Isochlorogenic acid C]	0.118
OCC1=C[C@@H](O)[C@]2(O[C@@H]3O[C@H](CO)[C@@H](O)[C@H](O)[C@H]3O[C@@H]3O[C@H](CO)[C@@H](O)[C@H](O)[C@H]3O)C=CO[C@@H](O[C@@H]3O[C@H](CO)[C@@H](O)[C@H](O)[C@H]3O)[C@H]12 [Rehmannioside D]	-0.165
O=c1cc(-c2ccc(O)cc2)oc2c([C@@H]3O[C@H](CO)[C@@H](O)[C@H](O)[C@H]3O)c(O)cc(O)c12 [Vitexin]	0.172
O=C(O)[C@H]1O[C@@H](Oc2cc(O)c3c(=O)cc(-c4ccc(O)cc4)oc3c2)[C@H](O)[C@@H](O)[C@@H]1O [Apigenin-7-O-Glucronide]	-0.216
O=C(O)/C=C/c1ccc(O)c(O)c1 [Caffeic Acid]	0.0711

system: CLZ3 (HCA2 human fibroblast dual HR-NHEJ reporter); assay: HR repair efficiency (tdTomato+ cells) relative to control (log10 fold); higher = more homologous recombination; settings: 5 µM; doxycycline 0.5 ug/mL

Compound	HR repair efficiency (log10)
COc1ccc(-c2oc3c(CC=C(C)C)c(O[C@@H]4O[C@H](CO)[C@@H](O)[C@H](O)[C@H]4O)cc(O)c3c(=O)c2O[C@@H]2O[C@@H](C)[C@H](O)[C@@H](O)[C@H]2O)cc1 [Icariine]	-0.0902
C[C@H]1[C@H](C)CC[C@]2(C(=O)O[C@@H]3O[C@H](CO[C@@H]4O[C@H](CO)[C@@H](O[C@@H]5O[C@@H](C)[C@H](O)[C@@H](O)[C@H]5O)[C@H](O)[C@H]4O)[C@@H](O)[C@H](O)[C@H]3O)CC[C@]3(C)C(=CC[C@@H]4[C@@]5(C)C[C@@H](O)[C@H](O)[C@@](C)(CO)[C@@H]5[C@H](O)C[C@]43C)[C@H]12 [Madecassoside]	0.19
O=C(O)C(O)c1ccccc1 (stereo unspecified) [Mandelic Acid]	0.105
COC(=O)c1ccc(O)cc1 [Methylparaben]	0.0479
CC1(C)CC[C@]2(C(=O)O[C@@H]3O[C@H](CO[C@@H]4O[C@H](CO)[C@@H](O)[C@H](O)[C@H]4O)[C@@H](O)[C@H](O)[C@H]3O)CC[C@]3(C)C(=CC[C@@H]4[C@@]5(C)CC[C@H](O[C@@H]6OC[C@H](O)[C@H](O)[C@H]6O)[C@@](C)(CO)[C@@H]5CC[C@]43C)[C@@H]2C1 [Akebiasaponin D]	-0.29
OCCc1ccc(O)cc1 [Tyrosol]	0.306
O=C(/C=C/c1ccc(O)c(O)c1)O[C@@H]1[C@H](O)C[C@@](O)(C(=O)O)C[C@H]1OC(=O)/C=C/c1ccc(O)c(O)c1 [Isochlorogenic acid B]	0.105
C[C@@H]1CC[C@@]2(OC1)O[C@H]1C[C@H]3[C@@H]4CC=C5C[C@@H](O)C[C@@H](O)[C@]5(C)[C@H]4CC[C@]3(C)[C@H]1[C@@H]2C [Ruscogenin]	0.181
COc1cc(/C=C/C(=O)O)ccc1O [Sodium Ferulate]	0.0132
COc1cc(/C=C/C(=O)O)ccc1O [Ferulaic Acid]	-0.0235
CC[C@]12CCCN3CCc4c(n(c5ccccc45)[C@@](O)(C(=O)OC)C1)[C@@H]32 [Vincamine]	0.0346
CCCCCCCC/C=C\CCCCCCCC(=O)OCC(COC(=O)CCCCCCC/C=C\CCCCCCCC)OC(=O)CCCCCCC/C=C\CCCCCCCC [Glycerol Trioleate]	0.0182
CC1(C)[C@@H](O[C@H]2O[C@H](C(=O)O)[C@@H](O)[C@H](O)[C@H]2O[C@@H]2O[C@H](C(=O)O)[C@@H](O)[C@H](O)[C@H]2O)CC[C@]2(C)[C@H]3C(=O)C=C4[C@@H]5C[C@@](C)(C(=O)O)CC[C@]5(C)CC[C@@]4(C)[C@]3(C)CC[C@@H]12 [Monoammonium Glycyrrhizinate]	-0.00605
C=C1C[C@@]23CC[C@H]4[C@@](C)(CCC[C@@]4(C)C(=O)O[C@@H]4O[C@H](CO)[C@@H](O)[C@H](O)[C@H]4O)[C@@H]2CC[C@]1(O[C@@H]1O[C@H](CO)[C@@H](O)[C@H](O)[C@H]1O[C@@H]1O[C@H](CO)[C@@H](O)[C@H](O)[C@H]1O)C3 [Stevioside]	0.296
COC(=O)c1c2c(c3ccccc3c1O)OC(C)(C)C=C2 [Rubimaillin]	-0.0243
O=C(/C=C/c1ccc(O)c(O)c1)OC1CC(OC(=O)/C=C/c2ccc(O)c(O)c2)(C(=O)O)CC(O)C1O (stereo unspecified) [1,3-Dicaffeoylquinic Acid]	-0.0122
CCCCCCCCCCCCCCCC(=O)O [Palmitic Acid]	0.0657
O=c1c(O[C@@H]2O[C@H](CO)[C@H](O)[C@H](O)[C@H]2O)c(-c2ccc(O)c(O)c2)oc2cc(O)cc(O)c12 [Hyperoside]	-0.00424
O=c1c(-c2ccc(O)cc2)coc2cc(O)cc(O)c12 [Genistein]	-0.179
O=c1cc(-c2ccc(O)c(-c3c(O)cc(O)c4c(=O)cc(-c5ccc(O)cc5)oc34)c2)oc2cc(O)cc(O)c12 [Amentoflavone]	0.0831

Compound	HR repair efficiency (log10)
C[C@@]12C[C@@]3(O)O[C@@H](O1)[C@]1(COC(=O)c4ccc(O)cc4)[C@@H]3C[C@]12O[C@@H]1O[C@H](CO)[C@@H](O)[C@H](O)[C@H]1O [Oxypaeoniflorin]	0.0237
CC(C)=C1CC[C@@H](C)CC1=O [Pulegone]	-0.0589
CC(CC(=O)C[C@@H](C)[C@H]1CC(=O)[C@@]2(C)C3=C(C(=O)C[C@]12C)[C@@]1(C)CCC(=O)C(C)(C)[C@@H]1C[C@@H]3O)C(=O)O (stereo partly specified) [Ganoderic Acid D]	-0.241
O=C(O)c1cc(O)c(O)c(O)c1 [Gallic acid]	-0.11
COC(=O)[C@@]1(C)CC[C@]2(C(=O)O)CC[C@]3(C)C(=CC[C@@H]4[C@@]5(C)C[C@H](O)[C@H](O)[C@@](C)(CO)[C@@H]5CC[C@]43C)[C@@H]2C1 [Phytolaccagenin]	0.0241
CC(=O)CCc1ccc(O)cc1 [Raspberry Ketone]	-0.0897
COc1ccc([C@H]2OC[C@H]3[C@@H]2CO[C@H]3c2ccc(O[C@@H]3O[C@H](CO)[C@@H](O)[C@H](O)[C@H]3O)c(OC)c2)cc1OC [Phillyrin]	-0.0538
O=c1c(O[C@@H]2O[C@H](CO)[C@@H](O)[C@H](O)[C@H]2O)c(-c2ccc(O)cc2)oc2cc(O)cc(O)c12 [Astragalin]	0.0112
COc1cc(O)c2c(=O)c(-c3ccc(O)cc3)coc2c1 [Prunusetin]	-0.16
C[C@]1(O)C[C@@H](O)[C@]2(O)C=CO[C@@H](O[C@H]3O[C@H](CO)[C@@H](O)[C@H](O)[C@H]3O)[C@@H]21 [Harpagide]	-0.126
CC[C@H](/C=C/[C@@H](C)[C@H]1CC[C@H]2[C@@H]3CC=C4C[C@@H](O)CC[C@]4(C)[C@H]3CC[C@]12C)C(C)C [Stigmasterol]	-0.14
COC(=O)C1=CO[C@@H](O[C@@H]2O[C@H](CO)[C@@H](O)[C@H](O)[C@H]2O)[C@H]2[C@@H]1[C@H](O)C[C@]2(C)OC(C)=O [8-O-Acetyl Shanzhiside Methyl Ester]	-0.109
COc1cc(/C=C/CO)ccc1O[C@@H]1O[C@H](CO)[C@@H](O)[C@H](O)[C@H]1O [Coniferin]	0.0767
O=C(O)[C@H]1O[C@@H](Oc2cc3oc(-c4ccc(O)cc4)cc(=O)c3c(O)c2O)[C@H](O)[C@@H](O)[C@@H]1O [Scutellarin]	0.0441
CC(=O)OCC1=C[C@@H]2OC(=O)C3=CO[C@@H](O[C@@H]4O[C@H](CO)[C@@H](O)[C@H](O)[C@H]4O)[C@H]1[C@@H]32 [Asperuloside]	0.1
O=C(C=Cc1ccc(O)c(O)c1)O[C@H]1[C@H](O)C[C@](O)(C(=O)O)C[C@H]1OC(=O)C=Cc1ccc(O)c(O)c1 [Isochlorogenic acid C]	0.0227
OCC1=C[C@@H](O)[C@]2(O[C@@H]3O[C@H](CO)[C@@H](O)[C@H](O)[C@H]3O[C@@H]3O[C@H](CO)[C@@H](O)[C@H](O)[C@H]3O)C=CO[C@@H](O[C@@H]3O[C@H](CO)[C@@H](O)[C@H](O)[C@H]3O)[C@H]12 [Rehmannioside D]	-0.0162
O=c1cc(-c2ccc(O)cc2)oc2c([C@@H]3O[C@H](CO)[C@@H](O)[C@H](O)[C@H]3O)c(O)cc(O)c12 [Vitexin]	0.126
O=C(O)[C@H]1O[C@@H](Oc2cc(O)c3c(=O)cc(-c4ccc(O)cc4)oc3c2)[C@H](O)[C@@H](O)[C@@H]1O [Apigenin-7-O-Glucronide]	0.161
O=C(O)/C=C/c1ccc(O)c(O)c1 [Caffeic Acid]	0.156
